Test results taken from PubChem BioAssay.

What follows are compounds tested on Human papillomavirus type 1a protein E7 (residues 44-93) (assay: HPV1a E7 fragment binders on microarrays, primary screen, biochemical, small-molecule microarray, residues 44-93, 635 nm fluorescence (AID 1108;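 further: E7 fragment applied at 1 µg/mL in TBST for 1 h at 4 C; score combines spot fluorescence with its signal to noise ratio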)). Settings: small-molecule microarray binding, fluorescence 635 nm; higher = more signal.
`Cc1ccccc1C(O)C1C=CC2C(=O)N(c3ccccc3)C(=O)C2N1Nc1ccc(C(C)C)cc1` (configuration not stated) was tested, and the composite z-score was 0.944.
`CCS[C@H]1[C@@H](C(=O)O)[C@H](c2ccc(C)cc2)N(S(=O)(=O)c2ccc(C)cc2)[C@@H]1CC` gave a composite z-score of 1.39.
Work on `COc1cc(NN2C(C(O)c3ccco3)C=CC3C(=O)N(c4ccccc4)C(=O)C32)cc(OC)c1OC` (configuration not stated) yielded a composite z-score of -0.271.
Work on `CNS(=O)(=O)c1ccc(C)cc1` yielded a composite z-score of 0.899.
With `O=C1N(Cc2ccccc2)c2ccccc2[C@@H]2OC(c3ccc(OCCCO)cc3)=N[C@]12CCS(=O)(=O)c1ccccc1` the composite z-score was 1.38.
With `COc1cc2c(cc1O)C(C1CC1)N(Cc1sc3ccccc3c1Cl)CC2` (configuration not stated) the composite z-score was 1.39.
`Oc1ccc2cc[n+](Cc3sc4ccccc4c3Cl)cc2c1` was tested, and the composite z-score was -0.317.
In the case of `CC(C)N1C(=O)C[C@@](C(=O)NCC(F)(F)F)(c2ccc([N+](=O)[O-])cc2)[C@H]1c1ccc(CO)cc1`, the composite z-score is reported as 0.627.
With `COCCCNC(=O)[C@@]1(C)c2ccccc2C(=O)N(C(C)C)[C@H]1c1ccc(CO)cc1` the composite z-score was 0.761.
Work on `COCCOC(=O)N1C(=O)[C@@]2(c3cc(C#CCC(C(=O)OC)C(=O)OC)ccc31)[C@H](c1ccccc1OCCO)N1[C@H](c3ccccc3)[C@H](c3ccccc3)OC(=O)[C@H]1[C@@H]2C(=O)N1CCN(c2ncccn2)CC1` yielded a composite z-score of 1.37.
In the case of `CCOC(=O)[C@H]1C/C=C/C[C@H](C(=O)OCC)C(=O)O[C@H]2[C@@H](OC)O[C@H](CO)[C@@H](OC(=O)c3c(OC)cccc3OC)[C@@H]2OC1=O`, the composite z-score is reported as -0.908.
Compound `C=C(COC)/C(=C/C[C@@H](OC(=O)c1ccncc1)c1ccc(CO)o1)c1cc(C(=O)OC)ccc1OC` has a composite z-score of 1.4.
